The record followed here is PubChem BioAssay (EPA / NIEHS).

What all share (conditions): mRNA level, 48 h; actives raise or lower the signal
Read-out in experiment [1]: catalase (CAT), CAT (gene 847)
In words: LTEA_HepaRG_CAT: Life Technologies and Expression Analysis (LTEA) Assay for catalase (CAT) using HepaRG (AID 2283452). A digest of the protocol:
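HepaRG cells in serum-free induction medium, 0.5% DMSO vehicle, exposed 48 h in duplicate over 8 half-log concentrations from 100 uM. CAT mRNA measured by qRT-PCR, normalized to ACTB, GAPDH, POLR2A; bidirectional fit versus DMSO.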

Read-out in experiment [2]: flavin-containing dimethylaniline monooxygenases 3 (FMO3), FMO3 (gene 2328)
The experiment is described as follows: LTEA_HepaRG_FMO3: Life Technologies and Expression Analysis (LTEA) Assay for flavin-containing dimethylaniline monooxygenases 3 (FMO3) using HepaRG (AID 2283453). A digest of the protocol: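 HepaRG, 48 h exposure, 8-pt half-log series from 100 uM, 0.5% DMSO vehicle, duplicates; FMO3 transcript by Fluidigm TaqMan qRT-PCR, housekeeping-normalized; gain/loss fit vs DMSO.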

Read-out in experiment [3]: Cytochrome P450 (CYP1A1), CYP1A1 (gene 1543)
In words: LTEA_HepaRG_CYP1A1: Life Technologies and Expression Analysis (LTEA) Assay for Cytochrome P450 (CYP1A1) using HepaRG (AID 2283454). The method, boiled down:
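Differentiated HepaRG cells in serum-free induction medium were exposed in duplicate for 48 h to eight half-log concentrations up to 100 uM in 0.5% DMSO. CYP1A1 mRNA was quantified by TaqMan qRT-PCR, normalized to ACTB, GAPDH and POLR2A.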

Read-out in experiment [4]: CFLAR gene, CFLAR (gene 8837)
The experiment is described as follows: LTEA_HepaRG_CFLAR: Life Technologies and Expression Analysis (LTEA) Assay for CFLAR gene using HepaRG (AID 2283455). The method, boiled down:
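Differentiated HepaRG cells in serum-free induction medium were exposed 48 h in duplicate to eight half-log concentrations up to 100 uM in 0.5% DMSO; mRNA measured by TaqMan qRT-PCR, normalized to ACTB, GAPDH, POLR2A; bidirectional fitting versus DMSO.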

Read-out in experiment [5]: Forkhead box O1 (FOXO1), FOXO1 (gene 2308)
The experiment is described as follows: LTEA_HepaRG_FOXO1: Life Technologies and Expression Analysis (LTEA) Assay for Forkhead box O1 (FOXO1) using HepaRG (AID 2283456). The method, boiled down: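 Differentiated HepaRG cells, in serum-free induction medium with 0.5% DMSO, exposed 48 h in duplicate to 8-point half-log series from 100 uM. FOXO1 mRNA measured by TaqMan qRT-PCR, normalized to ACTB, GAPDH, POLR2A; bidirectional fit versus DMSO.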

Read-out in experiment [6]: growth arrest and DNA damage 45 (GADD45A), GADD45A (gene 1647)
The experiment is described as follows: LTEA_HepaRG_GADD45A: Life Technologies and Expression Analysis (LTEA) Assay for growth arrest and DNA damage 45 (GADD45A) using HepaRG (AID 2283458). A digest of the protocol: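 Human HepaRG liver cells are treated in duplicate for 48 h with chemicals in 0.5% DMSO, highest concentration 100 uM. Expression is read by qRT-PCR and analyzed in both directions against vehicle.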

Read-out in experiment [7]: Forkhead box O3 (FOXO3), FOXO3 (gene 2309)
In words: LTEA_HepaRG_FOXO3: Life Technologies and Expression Analysis (LTEA) Assay for Forkhead box O3 (FOXO3) using HepaRG (AID 2283459). The method, boiled down:
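Differentiated human HepaRG cells, 48 h post-plating, exposed in duplicate for 48 h in serum-free induction medium; 8-point half-log series from 100 uM in 0.5% DMSO. FOXO3 mRNA by TaqMan qRT-PCR, normalized to ACTB/GAPDH/POLR2A; bidirectional fit versus DMSO.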

Read-out in experiment [8]: growth arrest and DNA damage 45 (GADD45B), GADD45B (gene 4616)
The experiment is described as follows: LTEA_HepaRG_GADD45B: Life Technologies and Expression Analysis (LTEA) Assay for growth arrest and DNA damage 45 (GADD45B) using HepaRG (AID 2283461). The method, boiled down: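 Differentiated HepaRG cells, plated 48 h then switched to serum-free induction medium, were exposed 48 h in duplicate to eight half-log concentrations from 100 uM in 0.5% DMSO; mRNA quantified by qRT-PCR, normalized to ACTB/GAPDH/POLR2A, bidirectional fit versus DMSO.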

Read-out in experiment [9]: ABC Transporter (ABCC3), ABCC3 (gene 8714)
The experiment is described as follows: LTEA_HepaRG_ABCC3: Life Technologies and Expression Analysis (LTEA) Assay for ABC Transporter (ABCC3) using HepaRG (AID 2283462). A digest of the protocol:
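HepaRG cells in serum-free induction medium were exposed for 48 h in duplicate to 8-point half-log concentrations topping at 100 uM in 0.5% DMSO. ABCC3 mRNA was measured by qRT-PCR normalized to ACTB, GAPDH and POLR2A, with bidirectional fitting versus DMSO.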

Read-out in experiment [10]: ABC Transporter (ABCB11), ABCB11 (gene 8647)
In words: LTEA_HepaRG_ABCB11: Life Technologies and Expression Analysis (LTEA) Assay for ABC Transporter (ABCB11) using HepaRG (AID 2283463). The method, boiled down: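 Differentiated human HepaRG cells in serum-free induction medium, dosed in duplicate for 48 h. Eight-point half-log series from 100 uM in 0.5% DMSO; ABCB11 mRNA by qRT-PCR, normalized to ACTB, GAPDH, POLR2A, fitted bidirectionally versus DMSO.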

Read-out in experiment [11]: ABC Transporter (ABCC2), ABCC2 (gene 1244)
In words: LTEA_HepaRG_ABCC2: Life Technologies and Expression Analysis (LTEA) Assay for ABC Transporter (ABCC2) using HepaRG (AID 2283464). The method, boiled down: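 HepaRG cells were plated 48 h, switched to serum-free induction medium, then exposed in duplicate for 48 h to 8 concentrations (top 100 uM, half-log steps, 0.5% DMSO). ABCC2 mRNA was measured by qRT-PCR normalized to ACTB/GAPDH/POLR2A; bidirectional fitting versus DMSO.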

Read-out in experiment [12]: Broad substrate specificity ATP-binding cassette transporter ABCG2 (Homo sapiens) (UniProt Q9UNQ0)
In words: LTEA_HepaRG_ABCG2: Life Technologies and Expression Analysis (LTEA) Assay for ABC Transporter (ABCG2) using HepaRG (AID 2283465). The method, boiled down: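 Differentiated HepaRG cells were exposed for 48 h in serum-free induction medium to 8 half-log concentrations, top 100 uM, in 0.5% DMSO. ABCG2 mRNA was measured by qRT-PCR, normalized to ACTB, GAPDH and POLR2A, with bidirectional fitting versus DMSO.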

Read-out in experiment [13]: ATP-citrate lyase (ACLY), ACLY (gene 47)
The experiment is described as follows: LTEA_HepaRG_ACLY: Life Technologies and Expression Analysis (LTEA) Assay for ATP-citrate lyase (ACLY) using HepaRG (AID 2283466). The method, boiled down: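 Differentiated HepaRG cells exposed 48 h in serum-free induction medium to eight half-log concentrations up to 100 uM in 0.5% DMSO, duplicates. Transcript measured by Fluidigm TaqMan qRT-PCR, normalized to ACTB, GAPDH, POLR2A; bidirectional fit versus DMSO.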

Read-out in experiment [14]: Peroxisomal acyl-coenzyme A oxidase 1 (ACOX1) gene, ACOX1 (gene 51)
In words: LTEA_HepaRG_ACOX1: Life Technologies and Expression Analysis (LTEA) Assay for Peroxisomal acyl-coenzyme A oxidase 1 (ACOX1) gene using HepaRG (AID 2283467). A digest of the protocol:
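HepaRG cells, plated 48 h then switched to serum-free induction medium, were exposed in duplicate for 48 h to 8-point half-log concentrations up to 100 uM in 0.5% DMSO. ACOX1 mRNA was measured by qRT-PCR, normalized to ACTB/GAPDH/POLR2A, and fitted bidirectionally versus DMSO.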

Read-out in experiment [15]: Bcl-2 (BAD) gene, BAD (gene 572)
In words: LTEA_HepaRG_BAD: Life Technologies and Expression Analysis (LTEA) Assay for Bcl-2 (BAD) gene using HepaRG (AID 2283469). A digest of the protocol: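 Differentiated HepaRG cells were exposed in duplicate in 0.5% DMSO for 48 h to eight-point half-log concentrations up to 100 uM. BAD mRNA was measured by Fluidigm TaqMan qRT-PCR, normalized to ACTB, GAPDH and POLR2A, and fitted bidirectionally against DMSO.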

Read-out in experiment [16]: Bcl-2 (BAX) gene, BAX (gene 581)
The experiment is described as follows: LTEA_HepaRG_BAX: Life Technologies and Expression Analysis (LTEA) Assay for Bcl-2 (BAX) gene using HepaRG (AID 2283470). A digest of the protocol:
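Concentration-response endpoint fitted in both directions relative to 0.5% DMSO vehicle. Human HepaRG cultures receive test chemicals for 48 h at up to 100 uM; BAX mRNA is quantified by qRT-PCR against housekeeping genes.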

Read-out in experiment [17]: ABC Transporter (ABCB1), ABCB1 (gene 5243)
In words: LTEA_HepaRG_ABCB1: Life Technologies and Expression Analysis (LTEA) Assay for ABC Transporter (ABCB1) using HepaRG (AID 2283460). A digest of the protocol:
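HepaRG cells exposed in duplicate for 48 h in serum-free induction medium to eight half-log concentrations up to 100 uM in 0.5% DMSO. ABCB1 mRNA quantified by qRT-PCR, normalised to ACTB, GAPDH and POLR2A; fitted bidirectionally versus DMSO.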

Read-out in experiment [18]: Alkaline Phosphatase, Placental (ALPP) gene, ALPP (gene 250)
The experiment is described as follows: LTEA_HepaRG_ALPP: Life Technologies and Expression Analysis (LTEA) Assay for Alkaline Phosphatase, Placental (ALPP) gene using HepaRG (AID 2283468). A digest of the protocol:
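Differentiated human HepaRG cells were plated and cultured 48 h, then exposed in duplicate for 48 h in serum-free induction medium to eight half-log concentrations from 100 uM in 0.5% DMSO. ALPP mRNA was measured by TaqMan qRT-PCR, normalized to ACTB, GAPDH, POLR2A.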

Active and inactive are the calls of the source. Rule for the calls: active = hit-call score of the fitted dose curve at least 0.9, where 1 is the maximum; inactive = score below 0.9.

Chain of Broad substrate specificity ATP-binding cassette transporter ABCG2 (Homo sapiens) (Q9UNQ0 whole entry, looked up): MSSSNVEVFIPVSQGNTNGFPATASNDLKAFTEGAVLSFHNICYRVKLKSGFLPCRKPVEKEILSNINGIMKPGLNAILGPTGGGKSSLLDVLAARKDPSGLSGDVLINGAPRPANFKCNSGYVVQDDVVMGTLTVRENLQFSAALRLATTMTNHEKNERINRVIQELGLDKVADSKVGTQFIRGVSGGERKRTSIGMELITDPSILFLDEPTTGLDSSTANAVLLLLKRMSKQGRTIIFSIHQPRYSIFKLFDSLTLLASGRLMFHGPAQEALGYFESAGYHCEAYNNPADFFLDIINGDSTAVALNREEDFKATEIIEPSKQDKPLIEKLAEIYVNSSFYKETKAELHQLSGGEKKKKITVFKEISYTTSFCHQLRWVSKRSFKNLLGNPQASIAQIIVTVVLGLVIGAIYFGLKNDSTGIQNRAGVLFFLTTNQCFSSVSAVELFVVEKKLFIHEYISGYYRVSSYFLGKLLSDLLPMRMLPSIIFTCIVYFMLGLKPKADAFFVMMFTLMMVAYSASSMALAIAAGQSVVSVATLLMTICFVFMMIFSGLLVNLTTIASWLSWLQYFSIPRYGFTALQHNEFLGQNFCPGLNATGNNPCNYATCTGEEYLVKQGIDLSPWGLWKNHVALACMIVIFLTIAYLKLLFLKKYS

With `OC1CCC(C2CCCCC2)CC1` (stereo unspecified), the outcome in experiment [1], in experiment [2], in experiment [3], in experiment [4], in [5] and in experiment [6] was inactive. Besides, the result in [7], in [8], in experiment [9], in experiment [10], in experiment [11] and in [12] was inactive. Further, the compound was classed as inactive in [13], in experiment [14], in [15] and in experiment [16].

For `Oc1cccc(O)c1`, the compound was called inactive in [1], in experiment [2], in [3], in experiment [4], in experiment [5] and in experiment [6]. Moreover, the call in experiment [7], in experiment [17], in [8], in [10], in [11] and in experiment [12] was inactive. The outcome in experiment [13], in [14], in experiment [15] and in experiment [16] was inactive.

Usually AC50 stands for the concentration giving half of the maximal activity seen. For `CC(C)(C)CC(C)(C)c1ccc(O)c(-n2nc3ccccc3n2)c1`, the outcome in experiment [1], in [4], in [5], in experiment [6], in [7] and in [8] was inactive. Besides, the result in experiment [9], in experiment [10], in experiment [13], in [14], in [15] and in experiment [16] was inactive. The AC50 was 77.6 µM (active) in experiment [2], 41 µM (active) in experiment [3], 50 µM (active) in experiment [11] and 30.6 µM (active) in experiment [12].

For `COc1ccc([N+](=O)[O-])cc1N`, the compound was called inactive in experiment [1], in experiment [2], in experiment [4], in experiment [5], in experiment [6] and in [7]. Further, the call in experiment [8], in [10], in experiment [11], in experiment [12], in experiment [13] and in experiment [14] was inactive. The compound was classed as inactive in [15] and in [16]. For the same compound, the half-maximal activity concentration (AC50) in experiment [3] was 50 µM (active).

Turning to `CCCCOCCO`, the compound was called inactive in experiment [1], in experiment [2], in experiment [4], in experiment [5], in [6] and in experiment [7]. Further, the compound was classed as inactive in experiment [8], in [10], in experiment [11], in experiment [12], in experiment [13] and in experiment [14]. Further, the call in [15] and in experiment [16] was inactive. In addition, in experiment [3], the AC50 was 50 µM (active).

With `CN1CCC[C@H]1c1cccnc1`, the compound was called inactive in experiment [1], in [2], in [4], in experiment [5], in [6] and in experiment [7]. For the same compound, the compound was classed as inactive in experiment [8], in experiment [10], in experiment [11], in [12], in experiment [13] and in experiment [15]. Moreover, the compound was classed as inactive in experiment [16]. Further, the concentration at half-maximal activity (AC50) was 70.6 µM (active) in [3] and 12.6 µM (active) in [14].

`COCC(C)O` (stereo unspecified): the outcome in experiment [1], in experiment [2], in experiment [3], in [4], in experiment [5] and in [6] was inactive. For the same compound, the compound was called inactive in experiment [7], in experiment [17], in [8], in [10], in experiment [11] and in [12]. Also, the outcome in [13], in [14], in [15] and in experiment [16] was inactive.

Consider `CC(=O)CC(C)(C)O`, for which the result in [1], in [2], in [3], in experiment [4], in [5] and in experiment [6] was inactive. In addition, the compound was called inactive in experiment [7], in experiment [17], in experiment [8], in experiment [10], in experiment [11] and in [12]. The compound was classed as inactive in [13], in experiment [14], in experiment [18], in [15] and in [16].
